Source: PubChem (National Center for Advancing Translational Sciences (NCATS))
Shown are actives, neighbours in structure and some others; about 6.9% of the full set was active somewhere.
L3MBTL1 inh = L3MBTL1 (human) inhibition | Q9Y468 | AlphaScreen L3MBTL1–H3K9me1 peptide binding | Potency, µM (doses to about 57.1 µM), without a hit: top-dose activity, negative = inhibition, actives largely listed as inhibitors | 230,000 compounds, 0.66% hits | AID 485360; also: % is scaled to controls: 0 for no effect and ±100 for the full control effect; nearly all actives have a fitted effect of over 60% in size
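AlphaScreen proximity signal between nickel-chelate acceptor and streptavidin donor beads (final 10 ug/mL) reports binding of 50 nM L3MBTL1 to 75 nM biotin-H3 K9me1 peptide; complex incubated with compounds 30 min at room temperature; cefsulodin titration as control.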
BAZ2B inh = BAZ2B (human) inhibition; AlphaScreen BAZ2B-H3K14Ac peptide displacement; Potency, µM (series often up to 114 µM), for inactives: top-dose activity change, negative = inhibition, hits mostly inhibitors; 360,000 compounds, 4.4% hits; AID 504333; also: % is scaled to controls: 0 for no effect and ±100 for the full control effect; nearly all actives have a fitted effect of over 60% in size
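AlphaScreen displacement of biotin-H3(5-23)K14Ac peptide (50 nM final) from BAZ2B (50 nM final) in PBS pH 7.4, 0.01% Tween-20; complex preformed 30 min RT, then compounds (top 110 uM) 30 min RT, beads 20 min dark.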
JMJD2A Tudor = blocks the human JMJD2A Tudor domain; AID 504339; Potency, µM (doses to about 114 µM), for inactives: at the highest dose activity change, negative = inhibition, most hits filed as inhibitors; AlphaScreen JMJD2A-Tudor / H3K4me3 peptide binding; 390,000 compounds, 4.4% hits; also: % is scaled to controls: 0 for no effect and ±100 for the full control effect; nearly all actives have a fitted effect of over 50% in size
HP1b chromo inh = HP1-beta chromodomain-methylated histone interaction inhibition | P83916 | AlphaScreen HP1-beta / biotin-H3K9me3 peptide binding | Potency, µM (titrated, usually from 114 µM), for inactives: at the highest dose activity change, negative = inhibition, hits mostly inhibitors | 390,000 compounds, 0.56% hits | AID 540317; also: nearly all actives have a fitted effect of over 70% in size
Target sequence (P83916 whole entry, looked up): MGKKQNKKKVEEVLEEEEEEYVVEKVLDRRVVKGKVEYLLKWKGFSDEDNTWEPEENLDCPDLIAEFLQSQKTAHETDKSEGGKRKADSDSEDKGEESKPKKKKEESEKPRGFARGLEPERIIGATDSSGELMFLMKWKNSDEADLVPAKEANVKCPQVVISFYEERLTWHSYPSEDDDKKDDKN
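HP1-beta protein (50 nM final) preincubated 30 min at room temperature with biotinylated H3(1-18)K9me3 peptide (50 nM) in PBS pH 7.4, 0.01% Tween-20, then compound added for 30 min. AlphaScreen streptavidin donor/nickel chelate acceptor beads (10 ug/mL final), 30 min dark, luminescence read.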
VDR inhibitor = inhibitors of human vitamin D receptor | VDR-SRC2-3 peptide fluorescence polarization, 2 h | Potency, µM, for inactives: max response, negative = inhibition, usual class: inhibitors | 400,000 compounds, 0.93% hits | AID 504847; also: % is scaled to controls: 0 for no effect and ±100 for the full control effect
Target sequence (P11473 whole entry, looked up): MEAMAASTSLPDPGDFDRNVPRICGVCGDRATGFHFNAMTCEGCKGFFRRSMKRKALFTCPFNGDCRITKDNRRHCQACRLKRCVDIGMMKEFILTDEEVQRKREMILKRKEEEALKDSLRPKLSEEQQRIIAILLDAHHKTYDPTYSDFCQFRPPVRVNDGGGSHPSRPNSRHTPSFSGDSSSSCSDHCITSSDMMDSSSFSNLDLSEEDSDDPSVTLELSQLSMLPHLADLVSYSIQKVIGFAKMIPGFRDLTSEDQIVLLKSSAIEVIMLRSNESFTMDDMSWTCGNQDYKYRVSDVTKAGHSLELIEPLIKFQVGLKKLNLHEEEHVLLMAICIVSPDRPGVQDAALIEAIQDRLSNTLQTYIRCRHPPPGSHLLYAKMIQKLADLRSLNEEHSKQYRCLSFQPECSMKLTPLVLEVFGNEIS
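Inhibition of the VDR/SRC2-3 peptide interaction is quantified by fluorescence polarization. Compounds (23 nl, pintool) incubate with the reagents for 2 hours at ambient room temperature.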
PLK1 PBD inh = inhibitors of human PLK1 polo-box domain binding; P53350; Plk1 PBD binding of FITC phosphopeptide, fluorescence polarization; Potency, µM, for inactives: max response, negative = inhibition, most hits filed as inhibitors; 360,000 compounds, 2.8% hits; also: series mostly up to about 57 µM; % is scaled to controls: 0 for no effect and ±100 for the full control effect; nearly all actives have a fitted effect of over 65% in size
* = called active by the depositor; ? = inconclusive; . = not tested or not shown; ! = not confirmed by another sample; [ ] = remark or other dose. Calls follow the shape of the dose curve; as a rule, active = well fitted curve in the direction sought with a large enough effect; inconclusive = small, poorly fitted or top-dose-only effect, or another doubt; inactive = no such curve, though single readings can be large; an effect the other way counts as inactive or inconclusive. Potency is read from the fitted curve at half-maximal effect.

SMILES	L3MBTL1 inh	BAZ2B inh	JMJD2A Tudor	HP1b chromo inh	VDR inhibitor	PLK1 PBD inh
CCCSc1ncc(Cl)c(C(=O)Nc2sc3c(c2C(=O)NCC)CCCC3)n1	.	-6.1%	-14.6%	13.7%	-7.8%	.
N#Cc1nc(N2CCCC2)nc(N(c2ccccc2)c2ccccc2)n1	.	.	-16.9%[57.1 µM]	20.8%[57 µM]	-13.4%	.
CC(C)Oc1ccc(S(=O)(=O)N2CCOCC2)cc1NC(=O)CC1CCCC1	3.9%	2.9%	-9.8%	35.3%	0.7%	-9.8%
CC(C)(C)OC(=O)N1CCC(c2cc(=O)n3[nH]cc(C(=O)Nc4ccc(F)c(Cl)c4)c3n2)CC1	-0.3%	-1.9%	-17.8%	8.7%[57 µM]	-6.0%	23.8µM*
Oc1ccc2ccccc2c1SSc1c(O)ccc2ccccc12	.	.	.	.	10µM*	.
COc1ccc(C(C)C)cc1S(=O)(=O)NCCCn1ccnc1	-2.9%	-25.5%	-11.6%	33.5%	3.0%	-13.7%
Cc1ccc(C)c(S(=O)(=O)N2CCCOC2CNC(=O)C(=O)NCc2ccccn2)c1 (stereo not drawn)	.	-11.4%	-10.3%	20.5%	-23.1%	-9.4%
CCNc1ncc2nc(-c3ccc(F)cc3)c(=O)n(C)c2n1	.	.	.	.	6.4%	.
CCOC(=O)N1CCN(C(=O)/C=C/c2ccc([N+](=O)[O-])cc2)CC1	3.4%[11.4 µM]	-15.1%	-4.6%	38.5%	-15.4%	-13.9%
O=C(COc1ccccc1)NCCc1csc(-c2ccc(Cl)cc2)n1	.	52.9%	3.5%	28.6%[57 µM]	6.7%	.
CCc1cccc(NC(=O)CCS(=O)(=O)c2ccc3c(c2)NC(=O)CO3)c1	.	-18.1%	?	10.1%	-9.9%	26.7µM*
Cc1ccccc1/C=N/Nc1nc2ccccc2c(=O)n1O	.	-14.1%	-4.2%	-14.5%	-10.8%	11.9µM*
COc1cc(-c2nnc(-c3cc(OC)c(OC)c(OC)c3)o2)cc(OC)c1OC	?	-3.5%	-6.1%	40.9%	4.9%	-0.6%
CC(C)Oc1ccc(OCCNC2CCCC2)cc1	.	?	3.55µM*	?	-7.5%	-5.9%
Cc1cccc(NC(=O)CN(C)S(=O)(=O)c2ccc3c(c2)CCC(=O)N3)c1C	.	-6.8%	-19.2%	13.4%	0.5%	.
Cc1ccc(C(=O)Nc2ccc(S(=O)(=O)O)c3cc(S(=O)(=O)O)cc(S(=O)(=O)O)c23)cc1NC(=O)c1cccc(NC(=O)Nc2cccc(C(=O)Nc3cc(C(=O)Nc4ccc(S(=O)(=O)O)c5cc(S(=O)(=O)O)cc(S(=O)(=O)O)c45)ccc3C)c2)c1	.	.	.	.	22.4µM*	.
CCOc1ccc(CNC(=O)CC(C)n2nc(C)cc2C)cc1OC (stereo not drawn)	.	-14.4%	-12.7%	26.5%	7.0%	.
CCOc1ccccc1NC(=O)CSc1nccn1-c1ccccc1	-14.5%	50.1µM*	-33.3%	-20.6%	-0.8%	-0.8%
O=C(CCCc1c[nH]c2ccccc12)Nc1ncccc1O	.	56.2µM*	-28.0%	14.3%	8.8%	-12.1%
Cc1ccc(C(C)C)cc2c(C)ccc1-2	.	.	28.2µM*	22.4µM*	-4.6%	-16.2%
CC1=NN(C(=O)c2ccncc2)C(=O)C1N=Nc1ccc2ccccc2c1 (stereo not drawn)	.	.	?	25.1µM*	4.1%	3.3%
COc1ccc(NC(=O)c2cc3ccccc3cc2OC)cc1	2.6%	5.6%	?	?	?	29.9µM*
O=C(O)CCc1ccc(S(=O)(=O)Nc2cc(C(F)(F)F)ccc2N2CCCC2)cc1	?	79.4µM*	?	1.7%	-26.6%	?
O=C(O)C1CN(c2ncccc2[N+](=O)[O-])C1	0.5%	-29.7%	?	-13.0%	?	13.4µM*
CC1=CC(C)(C)N2C(=O)C(=Nc3ccc(O)cc3)c3cccc1c32	11.2µM*	35.5µM*	-29.4%[11.4 µM]	39.8µM*	?	4.74µM*
SMILES	L3MBTL1 inh	BAZ2B inh	JMJD2A Tudor	HP1b chromo inh	VDR inhibitor	PLK1 PBD inh
Cc1cc(N/N=C/c2ccccc2O)c2ccccc2n1	-5.8%	?	?	-5.2%	10.1%	6.3%
CC(C)OC(=O)Nc1ccc2nc(-c3cscn3)[nH]c2c1	.	.	.	.	6.8%	.
CC1(C)Cc2ccccc2C2CC(O)C(=O)N21 (stereo not drawn)	-6.2%	-29.6%	89.1µM*	-13.3%	-5.8%	-16.8%
Cc1ccc(/C=C2/C(=O)ON=C2c2ccccc2)o1	-11.9%	28.2µM*	79.4µM*	?	23.0%	0.67µM*
CCN(CC)C(=O)C1CCCN(Cc2ccc3ccccc3c2)C1 (stereo not drawn)	-4.0%	?	22.4µM*	3.1%	-14.7%	-15.0%
Cc1ccc(-c2nnn(CCC(=O)NC3CCCC3)n2)cc1	16.2%	10.2%	-7.4%	13.6%	-5.8%	1.0%
CC(C)(C)c1ccc(NC(=O)Nc2ccc(OCC(=O)N3CCOCC3)cc2)cc1	.	2.8%	?	-8.7%	16.3%	21.5%
CC[C@H](C)[C@H](NC(=O)[C@H](Cc1ccc(O)cc1)NC(=O)[C@@H]1CCCN1C(=O)[C@@H](NC(=O)[C@@H](N)CCCCN)[C@@H](C)CC)C(=O)N[C@@H](CC(C)C)C(=O)O	.	.	.	.	13.0%	.
CCC1S/C(=N/N=C/c2cccs2)NC1=O (stereo not drawn)	-0.6%	0.8%	-11.6%[11.4 µM]	33.0%	-13.2%	-11.0%
COc1ccc(NC(=O)/C(C#N)=C\c2ccc(-c3cc(C(=O)O)ccc3C)o2)cc1	?	56.2µM*	?	-13.6%	17.8%	-17.6%
COc1ccc(CNCC(O)COCc2cccs2)cc1 (stereo not drawn)	6.3%	?	1.58µM*	-56.4%	-15.4%	-6.4%
Cc1ccc(CN2CCC(C(=O)NCCC(C)C)CC2)o1	-1.8%	?	44.7µM*	?	-13.7%	-14.6%
O=C(O)C(Cc1cn[nH]n1)=NO	8.3%	25.1µM*	7.94µM*	?	-9.2%	-0.2%
Cc1ccc(-c2noc(-c3ccc(NCc4cccnc4)c([N+](=O)[O-])c3)n2)cc1	.	-10.0%	-22.2%	40.0%	0.0%	.
C=CCOC(=O)/C=C/C(=O)NC(N)=O	.	-0.2%	?	17.8µM*	?	?
Cn1c(CC(=O)Nc2ccccc2C(F)(F)F)c(Sc2ccccc2)c2ccccc21	-3.9%	6.8%	-3.4%	21.1%	-6.5%	-3.4%
COCCn1c(=O)c(CCc2ccccc2)nc2cnc(Oc3cccc(Cl)c3)nc21	.	.	.	.	-7.0%	.
CC[n+]1ccc2cc(OC)c(OC)cc2c1Cc1ccc(OC)c(OC)c1	14.0%	79.4µM*	25.1µM*	39.8µM*	-14.5%	?
COc1ccc(-c2csc(C(O)c3ccc(F)c(OC)c3)n2)cn1 (stereo not drawn)	.	.	.	.	.	-9.1%
COc1ccc(/C=C/C(=O)Nc2nc(-c3cccs3)ns2)cc1OC	.	-16.6%	3.3%	42.6%	15.6%	.
COC(=O)c1cc(=O)c(O)c2c(O)c(O)ccc2c1	.	.	.	.	22.4µM*	.
CCOc1ccc(CN2CCN(C(=O)c3ccco3)CC2)cc1	2.8%	-35.5%	20µM*	?	-21.5%	-6.3%
